Data published in PubChem BioAssay (EPA / NIEHS).
“And” between values parts separate entries of the source, which are not always exact repeats. Equal entries are not always repeated. Inconclusive results are not listed. More than one record can exist for a structure, and the calls need not agree. The source made the active and inactive calls. Rule for the calls, unless noted: active = hit-call score of the fitted dose curve at least 0.9, where 1 is the maximum; inactive = score below 0.9.

Columns and labels:
[1] = read-out: Monocyte Chemoattractant Protein-1 (MCP1), CCL2 (gene 6347); assay: BSK_SAg_MCP1: BioMAP Diversity Plus: SAg Assay for Monocyte Chemoattractant Protein-1 (MCP1) Biomarker Activity (AID 2283090); details: primary human HUVEC with PBMC; actives raise or lower the signal
Outline: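 Values derive from bidirectional fitting of ELISA-measured MCP1 against DMSO controls. Readings were taken 24 h after dosing human vascular endothelial cells co-cultured with peripheral blood mononuclear cells under superantigen stimulation.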

[2] = read-out: E-selectin (Homo sapiens) (UniProt P16581); assay: BSK_SAg_Eselectin: BioMAP Diversity Plus: SAg Assay for Eselectin Biomarker Activity (AID 2283091); details: primary human HUVEC with PBMC; actives raise or lower the signal
Outline: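 E-selectin ELISA readout at 24 h post-dosing in human umbilical vein endothelial cell/PBMC co-culture; gain or loss of signal fitted relative to DMSO baseline.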

[3] = read-out: Monokine induced gamma interferon (MIG), CXCL9 (gene 4283); assay: BSK_SAg_MIG: BioMAP Diversity Plus: SAg Assay for Monokine induced gamma interferon (MIG) Biomarker Activity (AID 2283092); details: primary human HUVEC with PBMC; actives raise or lower the signal
Outline: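 ELISA readout of MIG/CXCL9; primary human umbilical vein endothelial cells co-cultured with peripheral blood mononuclear cells; 24 h post-dose; gain/loss fit vs DMSO baseline.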

[4] = BSK_SAg_PBMCCytotoxicity: PBMC Cytotoxicity Assessment in the BioMAP Diversity Plus: SAg Assay (AID 2283093); details: primary human HUVEC with PBMC;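 note: PBMC viability measured as Alamar Blue reduction fluorescence at 546/580 nm; fitted both ways against DMSO so a hit may be loss or gain of signal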;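 for AC50: PBMC superantigen activated with SEB plus TSST-1 one hour after compound addition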
Outline: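 Alamar Blue reduction (6 h, 546/580 nm) reports PBMC cytotoxicity after 90 h superantigen activation (SEB, TSST-1; 20 ng/mL final each) with 1 h compound pre-treatment. Gain or loss of signal fitted versus DMSO.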

[5] = read-out: Interleukin-8 (IL8), CXCL8 (gene 3576); assay: BSK_SAg_IL8: BioMAP Diversity Plus: SAg Assay for Interleukin-8 (IL8) Biomarker Activity (AID 2283094); details: primary human HUVEC with PBMC; actives raise or lower the signal
Outline: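 HUVEC/PBMC co-culture, 24 h post-dose; IL-8 by ELISA. Gain or loss of signal fitted bidirectionally vs DMSO baseline.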

[6] = BSK_SAg_Proliferation: Cell Proliferation Assessment in the BioMAP Diversity Plus: SAg Assay (AID 2283095); details: primary human HUVEC with PBMC;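 note: relative cell number as total protein by SRB absorbance in sub-confluent culture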
Outline: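 HUVEC/PBMC co-culture, 96-well. TCA-fixed (10%), 0.1% SRB stain, A560 at 96 h. Protein content used as viability readout; bidirectional fitting vs DMSO control.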

[7] = BSK_SAg_SRB: Viability Assessment in the BioMAP Diversity Plus: SAg Assay (AID 2283096); details: primary human HUVEC with PBMC;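 note: cells read one day after compound addition; hits may be either gain or loss of signal compared with DMSO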
Outline: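 This overt-cytotoxicity endpoint quantifies protein in human endothelial/PBMC co-cultures at 24 h using SRB absorbance (560 nm) after trichloroacetic acid fixation. Values reflect signal change from the DMSO negative control, fitted bidirectionally.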

[8] = biological target: human CYP19A1, CYP19A1 (gene 1588) (UniProt P11511); assay: NVS_ADME_hCYP19A1: NovaScreen (NVS) CYP450-related Enzyme Activity (ADME) Assay for human CYP19A1 (AID 2283098; active = hit-call score of the fitted dose curve at least 0.9, where 1 is the maximum;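 for AC50: potency for inhibitors seen as loss of fluorescent enzyme signal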)
Sequence of human CYP19A1, CYP19A1 (gene 1588) (P11511 whole entry, looked up): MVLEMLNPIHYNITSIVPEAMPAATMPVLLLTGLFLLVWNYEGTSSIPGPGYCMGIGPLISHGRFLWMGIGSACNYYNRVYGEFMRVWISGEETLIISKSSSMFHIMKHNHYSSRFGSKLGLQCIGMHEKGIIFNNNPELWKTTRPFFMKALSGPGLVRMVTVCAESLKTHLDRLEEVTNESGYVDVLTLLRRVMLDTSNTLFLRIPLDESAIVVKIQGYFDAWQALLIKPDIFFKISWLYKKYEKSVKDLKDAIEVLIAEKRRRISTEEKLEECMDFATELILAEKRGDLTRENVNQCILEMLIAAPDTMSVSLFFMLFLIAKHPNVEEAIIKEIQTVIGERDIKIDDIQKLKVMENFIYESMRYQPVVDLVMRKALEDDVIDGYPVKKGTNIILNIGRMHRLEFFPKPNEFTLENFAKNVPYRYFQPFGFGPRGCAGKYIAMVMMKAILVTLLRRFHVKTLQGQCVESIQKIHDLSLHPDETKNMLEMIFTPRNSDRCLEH
Outline: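 Compounds were first screened at 10 uM in duplicate against purified enzyme, with a fluorogenic substrate and fluorescence intensity detection after 0.5 h. Inhibition appears as reduced signal against acetonitrile control.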

[9] = biological target: human CYP1A1, CYP1A1 (gene 1543) (UniProt P04798); assay: NVS_ADME_hCYP1A1: NovaScreen (NVS) CYP450-related Enzyme Activity (ADME) Assay for human CYP1A1 (AID 2283100; active = hit-call score of the fitted dose curve at least 0.9, where 1 is the maximum)
Sequence of human CYP1A1, CYP1A1 (gene 1543) (P04798 whole entry, looked up): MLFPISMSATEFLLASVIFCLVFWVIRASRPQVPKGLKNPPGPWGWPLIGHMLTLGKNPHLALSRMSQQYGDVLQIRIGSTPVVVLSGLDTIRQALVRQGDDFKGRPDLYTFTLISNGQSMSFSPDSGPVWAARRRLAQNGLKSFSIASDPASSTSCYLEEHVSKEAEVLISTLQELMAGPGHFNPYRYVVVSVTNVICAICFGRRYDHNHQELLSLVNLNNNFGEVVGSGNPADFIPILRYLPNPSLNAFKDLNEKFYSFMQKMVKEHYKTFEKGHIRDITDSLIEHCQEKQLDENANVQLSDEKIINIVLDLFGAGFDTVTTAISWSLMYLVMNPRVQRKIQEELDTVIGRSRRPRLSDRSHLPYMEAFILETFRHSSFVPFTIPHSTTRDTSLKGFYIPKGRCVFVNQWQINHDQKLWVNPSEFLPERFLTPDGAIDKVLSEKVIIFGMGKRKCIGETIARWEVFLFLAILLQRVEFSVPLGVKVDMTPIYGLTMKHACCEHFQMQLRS
Outline: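 Read-out: fluorescence intensity from enzymatic turnover of substrate by recombinant CYP1A1, loss of signal indicating inhibition. Incubation 1 h post-dose. Primary single-point 10 uM in duplicate; actives rerun singly with top concentration 20 uM.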

[10] = biological target: Cytochrome P450 2C19 (Homo sapiens) (UniProt P33261); assay: NVS_ADME_hCYP2C19: NovaScreen (NVS) CYP450-related Enzyme Activity (ADME) Assay for human CYP2C19 (AID 2283113; active = hit-call score of the fitted dose curve at least 0.9, where 1 is the maximum;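 for AC50: potency for inhibition seen as loss of fluorescent signal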)
Outline: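 Recombinant insect-cell-expressed enzyme, fluorescent substrate, 1 h after chemical addition, fluorescence intensity. Baseline = acetonitrile vehicle; activity scored as signal loss. Primary HTS single concentration 10 uM, duplicate; actives retested in concentration series.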

[11] = biological target: rat CYP2A1, Cyp2a1 (gene 24894) (UniProt P11711); assay: NVS_ADME_rCYP2A1: NovaScreen (NVS) CYP450-related Enzyme Activity (ADME) Assay for rat CYP2A1 (AID 2283114)
Sequence of rat CYP2A1, Cyp2a1 (gene 24894) (P11711 whole entry, looked up): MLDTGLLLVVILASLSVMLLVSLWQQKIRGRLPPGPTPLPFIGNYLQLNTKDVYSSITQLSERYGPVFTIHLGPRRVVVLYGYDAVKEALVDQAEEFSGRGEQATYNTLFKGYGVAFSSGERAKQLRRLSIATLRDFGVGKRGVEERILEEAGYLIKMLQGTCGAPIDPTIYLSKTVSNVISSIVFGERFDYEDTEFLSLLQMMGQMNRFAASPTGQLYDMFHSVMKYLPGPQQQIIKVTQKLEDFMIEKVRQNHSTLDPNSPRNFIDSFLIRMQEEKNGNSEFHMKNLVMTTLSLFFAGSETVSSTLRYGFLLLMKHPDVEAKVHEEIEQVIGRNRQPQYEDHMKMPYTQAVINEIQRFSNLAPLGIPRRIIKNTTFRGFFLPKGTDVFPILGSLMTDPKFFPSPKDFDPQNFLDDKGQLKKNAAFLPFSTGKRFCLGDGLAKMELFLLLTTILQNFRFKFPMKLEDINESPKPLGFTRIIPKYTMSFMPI
Outline: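 Cell-free fluorescence enzyme-activity read on recombinant rat CYP2A1, taken 0.75 h post-dosing. Compounds were screened in duplicate at 10 uM, then hits tested in concentration series (max 20 uM); inhibition scored relative to acetonitrile baseline.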

[12] = biological target: human CYP1A2, CYP1A2 (gene 1544) (UniProt P05177); assay: NVS_ADME_hCYP1A2: NovaScreen (NVS) CYP450-related Enzyme Activity (ADME) Assay for human CYP1A2 (AID 2283102; active = hit-call score of the fitted dose curve at least 0.9, where 1 is the maximum;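 for AC50: potency for inhibition since loss of fluorescence marks reduced CYP1A2 activity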)
Sequence of human CYP1A2, CYP1A2 (gene 1544) (P05177 whole entry, looked up): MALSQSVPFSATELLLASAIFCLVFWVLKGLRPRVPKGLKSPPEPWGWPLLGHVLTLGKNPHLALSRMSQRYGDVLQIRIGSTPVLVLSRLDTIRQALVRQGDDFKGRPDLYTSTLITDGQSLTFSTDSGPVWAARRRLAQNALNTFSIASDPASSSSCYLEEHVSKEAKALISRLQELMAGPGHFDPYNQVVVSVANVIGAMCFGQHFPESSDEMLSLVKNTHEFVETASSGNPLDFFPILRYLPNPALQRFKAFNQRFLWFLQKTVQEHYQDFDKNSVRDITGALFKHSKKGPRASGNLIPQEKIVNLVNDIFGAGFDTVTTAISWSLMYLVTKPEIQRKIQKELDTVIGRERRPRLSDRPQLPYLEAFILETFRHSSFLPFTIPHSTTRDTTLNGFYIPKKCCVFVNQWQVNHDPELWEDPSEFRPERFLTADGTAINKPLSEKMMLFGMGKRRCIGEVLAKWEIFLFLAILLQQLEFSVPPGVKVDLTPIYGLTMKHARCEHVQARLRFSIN
Outline: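 Fluorescence-intensity enzyme activity read-out, taken 0.5 h post-dosing, using insect-cell-derived recombinant CYP1A2 and specific fluorescent substrate. Acetonitrile served as negative control/baseline. Single-concentration duplicate screen at 10 uM, then concentration-response follow-up.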

[13] = biological target: Cytochrome P450 3A4 (Homo sapiens) (UniProt P08684); assay: NVS_ADME_hCYP3A4: NovaScreen (NVS) CYP450-related Enzyme Activity (ADME) Assay for human CYP3A4 (AID 2283110; active = hit-call score of the fitted dose curve at least 0.9, where 1 is the maximum)
Outline: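 Activity is derived from decreased fluorescence intensity relative to acetonitrile, measured 0.33 hour after dosing insect-cell-expressed CYP3A4 in a cell-free format. Screening used 10 uM in duplicate before concentration-response follow-up.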

[14] = biological target: human CYP2B6, CYP2B6 (gene 1555) (UniProt P20813); assay: NVS_ADME_hCYP2B6: NovaScreen (NVS) CYP450-related Enzyme Activity (ADME) Assay for human CYP2B6 (AID 2283101; active = hit-call score of the fitted dose curve at least 0.9, where 1 is the maximum)
Sequence of human CYP2B6, CYP2B6 (gene 1555) (P20813 whole entry, looked up): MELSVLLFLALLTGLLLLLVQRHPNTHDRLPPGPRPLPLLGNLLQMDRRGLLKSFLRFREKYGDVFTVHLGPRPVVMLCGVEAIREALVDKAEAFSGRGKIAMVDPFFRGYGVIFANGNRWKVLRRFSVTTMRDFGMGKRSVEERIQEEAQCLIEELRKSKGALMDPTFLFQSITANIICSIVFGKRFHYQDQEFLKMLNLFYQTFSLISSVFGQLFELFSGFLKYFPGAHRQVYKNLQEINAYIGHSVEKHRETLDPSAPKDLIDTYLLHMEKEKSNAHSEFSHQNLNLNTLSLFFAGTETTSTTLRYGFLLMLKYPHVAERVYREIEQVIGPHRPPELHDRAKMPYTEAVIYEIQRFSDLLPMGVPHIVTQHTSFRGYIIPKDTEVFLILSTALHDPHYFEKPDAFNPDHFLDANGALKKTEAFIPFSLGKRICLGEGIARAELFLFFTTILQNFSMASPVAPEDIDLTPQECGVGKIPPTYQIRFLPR
Outline: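 Fluorescence-based enzyme activity of recombinant human CYP2B6, measured 1 h post-dose against acetonitrile vehicle baseline. Screened at a single concentration of 10 uM in duplicate before concentration-response follow-up.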

[15] = biological target: human CYP2C9, CYP2C9 (gene 1559) (UniProt P11712); assay: NVS_ADME_hCYP2C9: NovaScreen (NVS) CYP450-related Enzyme Activity (ADME) Assay for human CYP2C9 (AID 2283108; active = hit-call score of the fitted dose curve at least 0.9, where 1 is the maximum)
Sequence of human CYP2C9, CYP2C9 (gene 1559) (P11712 whole entry, looked up): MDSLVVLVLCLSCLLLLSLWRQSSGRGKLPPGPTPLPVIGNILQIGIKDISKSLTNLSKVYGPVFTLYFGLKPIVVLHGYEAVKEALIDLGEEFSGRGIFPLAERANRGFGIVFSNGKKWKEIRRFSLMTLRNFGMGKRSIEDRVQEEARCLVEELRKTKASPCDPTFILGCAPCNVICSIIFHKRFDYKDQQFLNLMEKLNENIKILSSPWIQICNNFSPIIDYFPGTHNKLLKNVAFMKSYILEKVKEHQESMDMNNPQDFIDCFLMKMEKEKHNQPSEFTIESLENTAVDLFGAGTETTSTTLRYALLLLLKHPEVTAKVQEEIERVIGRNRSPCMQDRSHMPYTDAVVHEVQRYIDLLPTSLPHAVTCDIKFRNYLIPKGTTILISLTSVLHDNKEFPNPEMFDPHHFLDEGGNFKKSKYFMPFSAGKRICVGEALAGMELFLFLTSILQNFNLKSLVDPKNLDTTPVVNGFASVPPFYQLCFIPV
Outline: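 Cell-free assay of recombinant human CYP2C9 produced in Sf9 cells, with enzyme activity read by fluorescence intensity 0.75 h after compound addition. Loss of signal versus an acetonitrile negative control indicates inhibition. Primary screen used 10 uM in duplicate; actives were retested in concentration series.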

[16] = biological target: rat CYP2A2, Cyp2a2 (gene 24895) (UniProt P15149); assay: NVS_ADME_rCYP2A2: NovaScreen (NVS) CYP450-related Enzyme Activity (ADME) Assay for rat CYP2A2 (AID 2283116; active = hit-call score of the fitted dose curve at least 0.9, where 1 is the maximum)
Sequence of rat CYP2A2, Cyp2a2 (gene 24895) (P15149 whole entry, looked up): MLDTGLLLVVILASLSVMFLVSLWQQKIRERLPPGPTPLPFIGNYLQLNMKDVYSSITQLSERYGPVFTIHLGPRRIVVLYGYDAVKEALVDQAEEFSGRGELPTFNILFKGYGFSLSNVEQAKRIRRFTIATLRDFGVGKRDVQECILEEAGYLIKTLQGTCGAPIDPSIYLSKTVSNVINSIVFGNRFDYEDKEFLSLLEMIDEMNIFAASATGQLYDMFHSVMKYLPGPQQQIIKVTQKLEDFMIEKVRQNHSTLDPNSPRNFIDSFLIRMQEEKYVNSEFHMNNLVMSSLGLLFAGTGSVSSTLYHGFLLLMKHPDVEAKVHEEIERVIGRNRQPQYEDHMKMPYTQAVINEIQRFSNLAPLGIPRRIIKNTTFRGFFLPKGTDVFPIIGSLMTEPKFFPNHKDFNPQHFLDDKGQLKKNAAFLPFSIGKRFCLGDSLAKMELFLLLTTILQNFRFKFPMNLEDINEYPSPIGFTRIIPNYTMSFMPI
Outline: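 Compounds first tested in duplicate at 10 uM, then in singleton concentration series up to 20 uM when over threshold. Activity of the recombinant enzyme read by fluorescence at 0.2 h, normalised to acetonitrile vehicle.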

[17] = biological target: rat CYP2C11, Cyp2c11 (gene 29277) (UniProt P08683); assay: NVS_ADME_rCYP2C11: NovaScreen (NVS) CYP450-related Enzyme Activity (ADME) Assay for rat CYP2C11 (AID 2283118; active = hit-call score of the fitted dose curve at least 0.9, where 1 is the maximum)
Sequence of rat CYP2C11, Cyp2c11 (gene 29277) (P08683 whole entry, looked up): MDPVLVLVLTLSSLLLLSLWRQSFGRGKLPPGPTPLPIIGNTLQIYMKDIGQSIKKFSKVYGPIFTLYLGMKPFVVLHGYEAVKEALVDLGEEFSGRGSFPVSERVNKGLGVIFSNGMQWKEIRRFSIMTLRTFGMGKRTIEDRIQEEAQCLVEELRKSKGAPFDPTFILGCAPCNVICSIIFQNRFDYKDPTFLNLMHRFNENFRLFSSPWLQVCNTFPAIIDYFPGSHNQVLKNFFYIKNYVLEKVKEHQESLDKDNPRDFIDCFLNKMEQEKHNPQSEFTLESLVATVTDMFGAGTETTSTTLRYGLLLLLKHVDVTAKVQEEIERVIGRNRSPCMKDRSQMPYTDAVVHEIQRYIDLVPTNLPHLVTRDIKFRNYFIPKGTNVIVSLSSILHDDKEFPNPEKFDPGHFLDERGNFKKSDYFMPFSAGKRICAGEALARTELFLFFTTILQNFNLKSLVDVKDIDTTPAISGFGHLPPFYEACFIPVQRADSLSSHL
Outline: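 Screened first at 10 uM in duplicate, hits followed by concentration-response. Recombinant rat enzyme activity monitored by fluorescence 0.33 h post-dosing, normalised to acetonitrile negative control.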

[18] = biological target: human CYP2A6, CYP2A6 (gene 1548) (UniProt P11509); assay: NVS_ADME_hCYP2A6: NovaScreen (NVS) CYP450-related Enzyme Activity (ADME) Assay for human CYP2A6 (AID 2283099; active = hit-call score of the fitted dose curve at least 0.9, where 1 is the maximum)
Outline: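 Insect-cell-expressed human CYP2A6 enzyme activity measured by fluorescence intensity 0.5 hour post-dosing. Compounds screened at 10 uM in duplicate, then hits tested singly in concentration series (max 20 uM); acetonitrile baseline.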

[19] = biological target: human CYP2D6, CYP2D6 (gene 1565) (UniProt P10635); assay: NVS_ADME_hCYP2D6: NovaScreen (NVS) CYP450-related Enzyme Activity (ADME) Assay for human CYP2D6 (AID 2283107; active = hit-call score of the fitted dose curve at least 0.9, where 1 is the maximum)
Outline: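 Fluorescence intensity read 1 h post-dosing; insect-cell-expressed recombinant protein with fluorogenic substrate, no cells. Activity is scored as signal loss relative to acetonitrile baseline, first at a single 10 uM concentration in duplicate, then as concentration series for confirmed actives.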

rat CYP2C6, gene 293989 = assay: NVS_ADME_rCYP2C6: NovaScreen (NVS) CYP450-related Enzyme Activity (ADME) Assay for rat CYP2C6 (AID 2283120; active = hit-call score of the fitted dose curve at least 0.9, where 1 is the maximum)
Outline: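 Compounds first tested in duplicate at 10 uM, hits (e.g. 30% inhibition) re-run in singleton dose series to a 20 uM top concentration. Enzyme activity of recombinant rat CYP2C6 measured via fluorescent substrate turnover after 1 h; acetonitrile baseline.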

Measured: AC50

Sequence of E-selectin (Homo sapiens) (P16581 whole entry, looked up): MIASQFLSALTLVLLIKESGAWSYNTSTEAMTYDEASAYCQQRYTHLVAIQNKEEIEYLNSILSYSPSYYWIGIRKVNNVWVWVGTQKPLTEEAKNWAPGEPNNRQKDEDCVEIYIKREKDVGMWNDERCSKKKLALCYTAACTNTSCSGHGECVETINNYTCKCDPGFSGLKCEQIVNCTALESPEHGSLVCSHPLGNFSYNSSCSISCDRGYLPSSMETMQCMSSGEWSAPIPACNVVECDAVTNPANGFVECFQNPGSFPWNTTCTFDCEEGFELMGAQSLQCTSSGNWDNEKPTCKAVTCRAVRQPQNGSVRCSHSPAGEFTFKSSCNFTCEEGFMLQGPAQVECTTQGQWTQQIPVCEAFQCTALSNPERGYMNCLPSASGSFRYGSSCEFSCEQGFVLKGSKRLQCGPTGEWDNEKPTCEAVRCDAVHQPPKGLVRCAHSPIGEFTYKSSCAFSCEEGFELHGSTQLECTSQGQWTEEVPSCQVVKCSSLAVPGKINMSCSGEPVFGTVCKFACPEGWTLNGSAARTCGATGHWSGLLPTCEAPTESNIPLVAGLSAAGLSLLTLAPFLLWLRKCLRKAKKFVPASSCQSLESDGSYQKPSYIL

COC(=O)c1ccccc1C(=O)O
inactive: [1] | [3] | [4] | [5] | [6] | [7] | [9] | [11]
active: [2] 5.96 µM | [8] 3.5 µM | [10] 5.84 µM

O=C(Nc1ccc([N+](=O)[O-])cc1Cl)c1cc(Cl)ccc1O
active: [1] 0.148 µM | [2] 0.148 µM | [3] 0.289 µM | [4] 1.78 µM | [5] 0.493 µM | [6] 0.148 µM | [7] 0.65 µM

OB(O)O
inactive: [1] | [2] | [3] | [4] | [5] | [6] | [7]

c1ccc(Nc2ccccc2)cc1
inactive: [1] | [2] | [3] | [4] | [5] | [6] | [7]

O=C(c1ccccc1)C1CCCCC1
inactive: [1] | [2] | [3] | [4] | [5] | [6] | [7] | [8]

COc1c(Cl)ccc(Cl)c1C(=O)O
active: [1] 11.8 µM
inactive: [2] | [3] | [4] | [5] | [6] | [7]

COC(=O)CSc1cc(N=c2sc(=O)n3n2CCCC3)c(F)cc1Cl
inactive: [1] | [2] | [3] | [4] | [5] | [6] | [7] | [8] | [9] | [12]

CCCCC(CC)CN1C(=O)C2C3C=CC(C3)C2C1=O (stereo not given)
inactive: [1] | [2] | [3] | [5] | [8]
active: [4] 15.3 µM | [6] 32.7 µM | [7] 20 µM | [12] 5.57 µM | [13] 3 µM | [10] 8.18 µM

CC(C)(c1ccc(O)cc1)c1ccc(O)cc1
active: [1] 20 µM | [2] 24.9 µM | [5] 14.5 µM | [6] 20.3 µM and 28.7 µM and 25.7 µM | [9] 5.22 µM | [14] 12.1 µM | [15] 5.49 µM [middle of 4 runs] | [11] 4.1 µM [middle of 4 runs] | [16] 2.98 µM [middle of 4 runs] | [17] 1.16 µM [middle of 4 runs]
inactive: [1] | [2] | [3] | [4] | [5] | [7] | [8] | [9] | [14]

C=CCOC(Cn1ccnc1)c1ccc(Cl)cc1Cl (stereo not given)
active: [2] 32.9 µM | [4] 13.9 µM | [5] 37.1 µM | [6] 31.9 µM | [8] 0.628 µM | [18] 2.52 µM | [9] 1.55 µM | [14] 0.188 µM | [19] 3.95 µM | [15] 379 nM | [10] 0.062 µM | [11] 187 nM | [16] 17.5 nM | [17] 463 nM | rat CYP2C6, gene 293989 0.452 µM
inactive: [1] | [3] | [7]

S=C(S)NCCNC(=S)S.[Mn+2].[S-]C([S-])=NCCN=C([S-])[S-].[Zn+2]
inactive: [1] | [2] | [3] | [4] | [5] | [6] | [7] | [8] | [18] | [9] | [12] | [10]
active: [2] 12.4 µM | [4] 7.86 µM and 20 µM | [15] 1.63 µM and 1.92 µM and 4.37 µM

C[C@]12C[C@H](O)[C@H]3[C@@H](CCC4=CC(=O)CC[C@@]43C)[C@@H]1CC[C@@H]2C(=O)CO
inactive: [1] | [2] | [3] | [4] | [5] | [6] | [7] | [8]

N[C@@H](Cc1cc(I)c(Oc2ccc(O)c(I)c2)c(I)c1)C(=O)O
inactive: [1] | [2] | [3] | [4] | [5] | [6] | [7]
